From PubChem BioAssay AID1159580 (chemical genetic matrix, 2015)
Where “and” joins values, the source holds several entries; their conditions need not be identical. Identical values can stand only once. The whole screen tested about 5,500 compounds, of which about 2,000 (36%) were called active. Roughly 18% stayed inconclusive and do not appear here. Rule as the data show it: active = normalized growth mostly below about 0.91 (no sharp cut-off); inconclusive = no clear call, values can overlap the other calls; inactive = mostly above about 0.92. The list shows a part of the results.

Test: chemical genetic growth profiling, strain panel (AID 1159580);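 also: tested at 20 µM; growth read once vehicle control cultures reached saturation at 30 °C; 1 = growth at the plate median or of vehicle wells; lower values mean less growth of the strain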
Details: S. cerevisiae deletion strains, growth OD

Measured: normalized growth

O=C(O)c1cc2ccccc2[nH]1
inactive: locus YAL013W, strain DEP1, stronger effect = lower value 1.01 | locus YAL021C, strain ccr4, stronger effect = lower value 0.969 | locus YAL026C, strain drs2, stronger effect = lower value 0.99 | locus YAL030W, strain snc1, stronger effect = lower value 1 | locus YBL061C, strain skt5, stronger effect = lower value 0.996 | locus YBR009C, strain hhf1, stronger effect = lower value 0.996 | locus YBR021W, strain FUR4, stronger effect = lower value 0.98 | locus YBR023C, strain chs3, stronger effect = lower value 0.994 | locus YBR171W, strain sec66, stronger effect = lower value 0.982 | locus YBR229C, strain ROT2, stronger effect = lower value 1 | locus YBR231C, strain swc5, stronger effect = lower value 0.994 | locus YBR279W, strain paf1, stronger effect = lower value 0.991 | locus YCL011C, strain gbp2, stronger effect = lower value 0.98 | locus YCL016C, strain dcc1, stronger effect = lower value 0.998 | locus YCL029C, strain bik1, stronger effect = lower value 1.01 | locus YCL061C, strain MRC1, stronger effect = lower value 0.973 | locus YCL069W, strain vba3, stronger effect = lower value 0.984 | locus YCR088W, strain abp1, stronger effect = lower value 0.98 | locus YDL005C, strain med2, stronger effect = lower value 0.982 | locus YDL035C, strain GPR1, stronger effect = lower value 1.01 | locus YDL040C, strain nat1, stronger effect = lower value 0.995 | locus YDL074C, strain BRE1, stronger effect = lower value 1.01 | locus YDL101C, strain DUN1, stronger effect = lower value 1.02 | locus YDL134C, strain PPH21, stronger effect = lower value 1.01 | locus YDL185W, strain tfp1, stronger effect = lower value 1.01 | locus YDL192W, strain arf1, stronger effect = lower value 1.02 | locus YDR001C, strain nth1, stronger effect = lower value 0.977 | locus YDR069C, strain doa4, stronger effect = lower value 1 | locus YDR101C, strain arx1, stronger effect = lower value 1.02 | locus YDR137W, strain rgp1, stronger effect = lower value 0.938 | locus YDR150W, strain NUM1, stronger effect = lower value 1.01 | locus YDR159W, strain sac3, stronger effect = lower value 0.982 | locus YDR162C, strain NBP2, stronger effect = lower value 1.04 | locus YDR195W, strain ref2 0.978 | locus YDR297W, strain sur2, stronger effect = lower value 0.981 | locus YDR318W, strain mcm21, stronger effect = lower value 1.01 | locus YDR334W, strain swr1, stronger effect = lower value 0.958 | locus YDR335W, strain msn5, stronger effect = lower value 0.987 | locus YDR388W, stronger effect = lower value 1.01 | locus YDR392W, strain spt3, stronger effect = lower value 0.947 | locus YDR502C, strain sam2, stronger effect = lower value 1.01 | locus YEL003W, strain gim4, stronger effect = lower value 0.978 | locus YEL037C, strain rad23, stronger effect = lower value 0.982 | locus YEL061C, strain CIN8 (second series), stronger effect = lower value 0.981 | locus YEL061C, strain CIN8, stronger effect = lower value 1 | locus YER015W, strain faa2, stronger effect = lower value 0.989 | locus YER016W, strain bim1, stronger effect = lower value 1 | locus YER110C, stronger effect = lower value 1.02 | locus YER111C, strain swi4, stronger effect = lower value 0.997 | locus YER155C, strain BEM2 (second series), stronger effect = lower value 1.01 | locus YER155C, strain BEM2, stronger effect = lower value 0.992 | locus YER167W, strain BCK2, stronger effect = lower value 1.01 | locus YFR010W, strain ubp6, stronger effect = lower value 0.968 | locus YGL078C, strain dbp3, stronger effect = lower value 0.995 | locus YGL086W, strain mad1, stronger effect = lower value 1.02 | locus YGL167C, strain pmr1, stronger effect = lower value 0.993 | locus YGL173C, strain kem1, stronger effect = lower value 0.975 | locus YGL227W, strain vid30, stronger effect = lower value 0.982 | locus YGL240W, strain doc1, stronger effect = lower value 1 | locus YGL248W, strain PDE1, stronger effect = lower value 1 | locus YGL253W, strain hxk2, stronger effect = lower value 0.987 | locus YGR078C, strain PAC10, stronger effect = lower value 0.99 | locus YGR135W, strain pre9, stronger effect = lower value 1.01 | locus YGR229C, strain SMI1, stronger effect = lower value 0.999 | locus YGR252W, strain gcn5, stronger effect = lower value 0.984 | locus YHR013C, strain ard1, stronger effect = lower value 1 | locus YHR027C, strain rpn1, stronger effect = lower value 1.02 | locus YHR030C, strain SLT2, stronger effect = lower value 1.01 and 1.03 | locus YHR079C, strain IRE1 (second series), stronger effect = lower value 1.01 | locus YHR079C, strain IRE1, stronger effect = lower value 1 | locus YHR094C, strain hxt1, stronger effect = lower value 1.02 | locus YHR129C, strain ARP1, stronger effect = lower value 1.01 | locus YHR142W, strain chs7, stronger effect = lower value 0.928 | locus YHR200W, strain rpn10, stronger effect = lower value 1.02 | locus YIL066C, strain RNR3, stronger effect = lower value 1.02 | locus YIL073C, strain SPO22, stronger effect = lower value 1.07 | locus YIL125W, strain kgd1, stronger effect = lower value 0.995 | locus YIR030C, strain dcg1, stronger effect = lower value 1.01 | locus YJL092W, strain hpr5, stronger effect = lower value 0.97 | locus YJL095W, strain BCK1 (second series), stronger effect = lower value 1 | locus YJL095W, strain BCK1, stronger effect = lower value 1.01 | locus YJL115W, strain asf1, stronger effect = lower value 0.975 | locus YJL129C, strain trk1, stronger effect = lower value 0.971 | locus YJL134W, strain LCB3, stronger effect = lower value 1.01 | locus YJL154C, strain vps35, stronger effect = lower value 0.966 | locus YJL164C, strain tpk1, stronger effect = lower value 1 | locus YJL166W, strain qcr8, stronger effect = lower value 1 | locus YJL168C, strain set2, stronger effect = lower value 1.02 | locus YJL187C, strain SWE1 (second series), stronger effect = lower value 1.01 | locus YJL187C, strain SWE1, stronger effect = lower value 0.988 | locus YJR043C, strain POL32, stronger effect = lower value 0.99 | locus YJR066W, strain TOR1, stronger effect = lower value 0.935
